Results reported in the supplement of paper PMC10849652.
Of roughly 8,800 targets only a part is listed; those with a hit were picked by preference. About 0.5% of all pairs of compound and target were hits.

What follows are targets tested with COC(=O)N[C@@H](C)CNc1nccc(-c2cn(C(C)C)nc2-c2cc(Cl)cc(NS(C)(=O)=O)c2F)n1 [encorafenib] (assay: log2 fold change, soluble protein after heating vs DMSO (PISA); higher = thermal stabilisation; K562 lysate, 10 uM; active = over 0.2 and 3.5 SD of the protein, either way, in both replicates (recomputed)).
In short: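 Dounce homogenisation of K562 pellets in PBS pH 7.4 with 1 mM MgCl2 produced a crude extract, used at 1 mg/mL protein. Exposure to 10 μM compound lasted 30 min, and aliquots were then heated for 3 min across 48°C-58°C, pooled and brought to 0.5% NP-40 at 4°C. The supernatant after 21,000xg for 90 min was quantified by TMTpro 16plex LC-MS/MS with channel sums equalised. Duplicate values are given as log-two fold change in thermal stability relative to solvent controls.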

UniProt Q13144, sequence (Q13144 whole entry, looked up): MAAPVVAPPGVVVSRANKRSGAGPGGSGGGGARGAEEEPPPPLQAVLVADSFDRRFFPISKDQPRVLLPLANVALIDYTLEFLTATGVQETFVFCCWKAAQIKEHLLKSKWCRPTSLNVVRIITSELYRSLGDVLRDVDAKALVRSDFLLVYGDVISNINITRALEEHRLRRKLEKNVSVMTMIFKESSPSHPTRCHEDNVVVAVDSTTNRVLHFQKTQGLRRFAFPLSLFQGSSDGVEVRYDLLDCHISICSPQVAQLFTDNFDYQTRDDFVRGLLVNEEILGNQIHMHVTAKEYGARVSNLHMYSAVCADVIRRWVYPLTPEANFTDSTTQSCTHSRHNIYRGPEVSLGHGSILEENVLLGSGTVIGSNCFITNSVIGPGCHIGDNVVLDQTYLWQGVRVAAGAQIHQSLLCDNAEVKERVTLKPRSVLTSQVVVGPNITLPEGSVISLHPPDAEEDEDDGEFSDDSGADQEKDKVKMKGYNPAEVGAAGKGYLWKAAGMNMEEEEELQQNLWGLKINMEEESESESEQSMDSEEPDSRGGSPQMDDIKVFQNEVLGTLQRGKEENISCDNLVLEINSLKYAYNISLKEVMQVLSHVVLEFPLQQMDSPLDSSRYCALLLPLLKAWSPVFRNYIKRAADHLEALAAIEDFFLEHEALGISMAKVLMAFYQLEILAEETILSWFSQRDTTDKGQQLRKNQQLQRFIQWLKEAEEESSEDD
UniProt Q96A65, sequence (Q96A65 whole entry, looked up): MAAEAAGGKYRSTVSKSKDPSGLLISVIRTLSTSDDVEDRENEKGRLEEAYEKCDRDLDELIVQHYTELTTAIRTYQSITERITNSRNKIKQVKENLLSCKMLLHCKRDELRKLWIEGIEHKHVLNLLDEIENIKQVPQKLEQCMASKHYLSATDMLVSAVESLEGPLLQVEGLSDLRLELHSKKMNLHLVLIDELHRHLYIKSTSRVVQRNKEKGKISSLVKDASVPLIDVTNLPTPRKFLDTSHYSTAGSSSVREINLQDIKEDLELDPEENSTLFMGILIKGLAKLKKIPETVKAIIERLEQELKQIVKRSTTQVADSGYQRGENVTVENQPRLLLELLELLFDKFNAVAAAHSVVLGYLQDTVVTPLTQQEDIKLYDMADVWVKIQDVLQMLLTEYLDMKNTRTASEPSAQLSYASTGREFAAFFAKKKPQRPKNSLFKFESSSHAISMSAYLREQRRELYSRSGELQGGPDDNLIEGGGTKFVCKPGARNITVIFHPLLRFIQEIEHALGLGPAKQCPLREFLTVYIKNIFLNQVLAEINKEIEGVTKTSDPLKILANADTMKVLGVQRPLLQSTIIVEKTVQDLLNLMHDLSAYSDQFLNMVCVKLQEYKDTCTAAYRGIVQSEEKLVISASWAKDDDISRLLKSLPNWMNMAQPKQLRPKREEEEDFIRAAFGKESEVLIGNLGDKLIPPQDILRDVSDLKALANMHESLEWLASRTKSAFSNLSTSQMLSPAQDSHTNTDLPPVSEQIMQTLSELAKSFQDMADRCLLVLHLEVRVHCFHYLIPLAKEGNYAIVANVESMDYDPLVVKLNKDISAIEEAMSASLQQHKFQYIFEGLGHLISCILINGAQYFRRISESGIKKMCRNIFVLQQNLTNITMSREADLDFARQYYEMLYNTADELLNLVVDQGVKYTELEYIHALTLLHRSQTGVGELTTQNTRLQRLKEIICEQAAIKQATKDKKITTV
UniProt O94905, sequence (O94905 whole entry, looked up): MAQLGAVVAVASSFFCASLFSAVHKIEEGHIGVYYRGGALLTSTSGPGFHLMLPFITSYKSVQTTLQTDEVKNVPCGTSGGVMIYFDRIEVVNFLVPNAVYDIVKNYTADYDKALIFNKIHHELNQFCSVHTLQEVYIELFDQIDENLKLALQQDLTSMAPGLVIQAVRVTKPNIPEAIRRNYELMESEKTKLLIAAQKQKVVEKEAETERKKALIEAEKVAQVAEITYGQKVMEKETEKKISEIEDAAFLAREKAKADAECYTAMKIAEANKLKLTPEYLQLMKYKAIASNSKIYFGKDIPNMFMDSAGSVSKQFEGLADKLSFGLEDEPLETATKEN
UniProt O43427, sequence (O43427 whole entry, looked up): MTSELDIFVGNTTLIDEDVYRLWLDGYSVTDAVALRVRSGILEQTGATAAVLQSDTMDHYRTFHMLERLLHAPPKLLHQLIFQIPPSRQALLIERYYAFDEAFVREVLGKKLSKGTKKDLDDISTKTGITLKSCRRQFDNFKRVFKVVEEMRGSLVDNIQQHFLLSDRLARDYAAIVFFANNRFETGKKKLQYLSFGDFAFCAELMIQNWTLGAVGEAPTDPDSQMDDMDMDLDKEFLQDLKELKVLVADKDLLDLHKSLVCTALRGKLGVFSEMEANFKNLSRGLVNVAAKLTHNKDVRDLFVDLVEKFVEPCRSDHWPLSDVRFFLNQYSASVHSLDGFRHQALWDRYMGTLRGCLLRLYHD
UniProt Q8NEZ5, sequence (Q8NEZ5 whole entry, looked up): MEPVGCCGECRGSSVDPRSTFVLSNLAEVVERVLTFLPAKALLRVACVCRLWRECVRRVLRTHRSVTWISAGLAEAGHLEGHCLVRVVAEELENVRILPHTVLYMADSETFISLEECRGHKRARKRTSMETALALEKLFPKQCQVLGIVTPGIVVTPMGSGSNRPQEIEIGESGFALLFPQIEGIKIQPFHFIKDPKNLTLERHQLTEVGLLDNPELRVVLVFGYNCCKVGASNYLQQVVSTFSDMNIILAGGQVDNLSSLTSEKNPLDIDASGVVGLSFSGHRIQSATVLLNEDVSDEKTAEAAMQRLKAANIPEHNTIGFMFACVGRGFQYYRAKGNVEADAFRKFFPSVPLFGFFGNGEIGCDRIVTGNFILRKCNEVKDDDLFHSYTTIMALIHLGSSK
UniProt P07814, sequence (P07814 whole entry, looked up): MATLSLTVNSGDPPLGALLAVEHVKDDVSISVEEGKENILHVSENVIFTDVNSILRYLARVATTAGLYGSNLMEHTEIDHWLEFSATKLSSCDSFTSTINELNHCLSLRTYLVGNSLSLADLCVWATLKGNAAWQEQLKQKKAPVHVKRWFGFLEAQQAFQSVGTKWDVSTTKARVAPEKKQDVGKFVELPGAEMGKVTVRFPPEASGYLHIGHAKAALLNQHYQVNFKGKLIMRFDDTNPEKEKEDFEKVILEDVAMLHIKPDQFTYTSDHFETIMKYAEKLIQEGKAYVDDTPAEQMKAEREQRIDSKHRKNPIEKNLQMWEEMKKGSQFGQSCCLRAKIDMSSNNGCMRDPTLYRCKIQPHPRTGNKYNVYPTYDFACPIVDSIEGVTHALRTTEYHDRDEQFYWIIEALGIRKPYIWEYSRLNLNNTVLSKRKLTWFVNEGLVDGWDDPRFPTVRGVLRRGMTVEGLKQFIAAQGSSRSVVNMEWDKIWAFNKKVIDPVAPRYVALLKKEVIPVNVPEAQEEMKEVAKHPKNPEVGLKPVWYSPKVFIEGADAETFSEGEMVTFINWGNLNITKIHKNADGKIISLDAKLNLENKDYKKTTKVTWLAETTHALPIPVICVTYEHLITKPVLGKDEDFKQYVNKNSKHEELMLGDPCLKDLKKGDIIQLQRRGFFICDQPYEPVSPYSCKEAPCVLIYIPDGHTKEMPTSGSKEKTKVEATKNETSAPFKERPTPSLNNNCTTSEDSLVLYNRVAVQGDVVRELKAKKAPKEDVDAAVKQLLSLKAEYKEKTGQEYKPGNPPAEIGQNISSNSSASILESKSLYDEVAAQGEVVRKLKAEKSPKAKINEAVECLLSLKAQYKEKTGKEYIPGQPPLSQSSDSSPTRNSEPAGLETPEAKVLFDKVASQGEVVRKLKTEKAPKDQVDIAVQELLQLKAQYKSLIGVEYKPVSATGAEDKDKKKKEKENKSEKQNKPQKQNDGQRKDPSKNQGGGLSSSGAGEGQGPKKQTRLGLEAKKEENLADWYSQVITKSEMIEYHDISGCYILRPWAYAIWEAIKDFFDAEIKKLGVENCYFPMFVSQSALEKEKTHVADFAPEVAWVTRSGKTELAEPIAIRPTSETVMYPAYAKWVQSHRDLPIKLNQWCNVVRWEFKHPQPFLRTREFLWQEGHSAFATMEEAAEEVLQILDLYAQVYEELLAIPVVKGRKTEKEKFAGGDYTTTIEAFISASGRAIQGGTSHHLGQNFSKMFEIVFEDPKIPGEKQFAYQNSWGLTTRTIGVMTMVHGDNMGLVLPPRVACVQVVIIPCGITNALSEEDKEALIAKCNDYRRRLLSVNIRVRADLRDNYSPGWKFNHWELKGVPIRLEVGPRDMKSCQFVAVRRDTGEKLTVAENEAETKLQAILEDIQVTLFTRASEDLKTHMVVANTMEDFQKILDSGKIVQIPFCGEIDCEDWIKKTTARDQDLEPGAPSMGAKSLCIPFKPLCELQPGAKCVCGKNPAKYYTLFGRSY
UniProt Q13347, sequence (Q13347 whole entry, looked up): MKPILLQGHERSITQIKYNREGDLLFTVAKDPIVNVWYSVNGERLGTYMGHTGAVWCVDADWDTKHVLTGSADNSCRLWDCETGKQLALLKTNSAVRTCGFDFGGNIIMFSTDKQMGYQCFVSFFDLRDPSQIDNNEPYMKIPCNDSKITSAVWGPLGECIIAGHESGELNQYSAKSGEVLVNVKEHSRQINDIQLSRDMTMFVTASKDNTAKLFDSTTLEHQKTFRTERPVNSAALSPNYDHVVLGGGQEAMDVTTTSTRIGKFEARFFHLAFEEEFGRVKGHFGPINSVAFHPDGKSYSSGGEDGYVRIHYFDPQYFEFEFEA
UniProt Q9UBQ6, sequence (Q9UBQ6 whole entry, looked up): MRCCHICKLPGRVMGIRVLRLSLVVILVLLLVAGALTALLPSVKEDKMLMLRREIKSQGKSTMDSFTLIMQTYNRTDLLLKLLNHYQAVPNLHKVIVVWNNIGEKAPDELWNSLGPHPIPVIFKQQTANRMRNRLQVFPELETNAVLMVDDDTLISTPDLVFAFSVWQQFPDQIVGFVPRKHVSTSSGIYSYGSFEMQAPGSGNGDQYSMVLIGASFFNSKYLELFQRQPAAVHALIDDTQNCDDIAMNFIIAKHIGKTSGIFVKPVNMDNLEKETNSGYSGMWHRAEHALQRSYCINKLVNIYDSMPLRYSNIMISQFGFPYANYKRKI

log2 fold change, inactive:
FTL (UniProt P02792) 0.145
EPHX2 (UniProt P34913) -0.02
FLAD1 (UniProt Q8NFF5) 0.031
ELF2 (UniProt Q15723) 0.028
EPB41, A0A2R8Y6D0 0.029
EIF3I (UniProt Q13347) -0.018
ERCC4 (UniProt Q92889) -0.065
EIF2B4 isoform 2 (UniProt Q9UI10) 0.018
EP400 isoform 5 (UniProt Q96L91) -0.028
GCN1 (UniProt Q92616) 0.014
FBXO22 (UniProt Q8NEZ5) -0.014
GIGYF2 (UniProt Q6Y7W6) 0.092
GAMT (UniProt Q14353) -0.028
ERLIN2 (UniProt O94905) 0.045
EIF2B3 (UniProt Q9NR50) -0.007
GALK1 isoform 2 (UniProt P51570) 0.02
ERAL1 (UniProt O75616) -0.018
EFCAB14 (UniProt O75071) 0.038
FPGT (UniProt O14772) 0.011
FXR2 (UniProt P51116) 0.06
FAU (UniProt E9PR30) -0.04
FIBP (UniProt O43427) 0.036
EIF2B5 (UniProt Q13144) -0.009
ECI2 (UniProt O75521) -0.006
EED, A0A5F9ZI63 0.004
DST (UniProt Q03001) 0.018
FYB1 isoform 3 (UniProt O15117) -0.005
EXTL2 (UniProt Q9UBQ6) 0.168
EXOC4 (UniProt Q96A65) 0.022
GGT7 (UniProt Q9UJ14) 0.078
DYNC1I2 isoform 5 (UniProt Q13409) -0.007
FIG4 (UniProt Q92562) 0.064
EXOC2 (UniProt Q96KP1) 0.031
FOXJ3 (UniProt Q9UPW0) 0.055
EPRS (UniProt P07814) -0.004
GALNT2 (UniProt Q10471) 0.048
GGA2 (UniProt Q9UJY4) 0.002
